The results in this text go back to PubChem BioAssay AID1851 (National Center for Advancing Translational Sciences (NCATS), 2009).

Structures are written as SMILES. Several values for one entry are separate records, joined by “and”; a condition that tells them apart may be missing. Equal values may be shown once. Among all 16,000 compounds or so, about 5,800 (36%) were called active. Inconclusive results (about 23%) are left out. This is one part of the list. A number with no mark means an inactive call. The call rests on the fitted dose curve; in most records, active means well fitted curve in the direction sought with a large enough effect; inconclusive means small, poorly fitted or top-dose-only effect, or effect the other way; inactive means no such curve, though single readings can be large or run the other way.
On the % scale 0 is the no-effect control and ±100 the full control effect.

The assay deals with Cytochrome P450 2C19 (Homo sapiens) (UniProt P33261). Kind of assay: Cytochrome panel assay with activity outcomes. Particulars: recombinant CYP, pro-luciferin dealkylation, luminescence, p450-cyp2c19; series mostly up to 57.1 µM; activity, negative = inhibition: at the top concentration.
Sequence of Cytochrome P450 2C19 (Homo sapiens) (P33261 whole entry, looked up): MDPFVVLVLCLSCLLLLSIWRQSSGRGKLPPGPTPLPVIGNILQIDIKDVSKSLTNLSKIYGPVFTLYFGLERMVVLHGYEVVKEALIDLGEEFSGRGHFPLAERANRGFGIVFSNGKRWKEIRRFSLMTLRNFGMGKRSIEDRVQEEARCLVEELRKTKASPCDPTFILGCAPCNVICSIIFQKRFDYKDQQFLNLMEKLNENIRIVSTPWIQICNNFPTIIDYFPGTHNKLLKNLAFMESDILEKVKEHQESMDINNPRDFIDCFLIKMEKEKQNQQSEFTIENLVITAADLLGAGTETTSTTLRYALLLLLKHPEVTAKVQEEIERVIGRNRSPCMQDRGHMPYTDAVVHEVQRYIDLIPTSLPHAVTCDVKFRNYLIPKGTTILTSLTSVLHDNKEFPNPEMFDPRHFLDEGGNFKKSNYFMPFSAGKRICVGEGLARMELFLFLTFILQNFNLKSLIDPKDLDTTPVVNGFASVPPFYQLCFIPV
One may read the AC50 as the concentration giving half of the maximal activity seen. On to `O=C(CS(=O)c1cccc(Cl)c1)Nc1ccccc1Cl` (configuration not stated), for which the half-maximal activity concentration (AC50) is 2.51 µM (active). In the case of `CC(=O)N1CCC2(CCCN(c3ccccn3)C2)CC1`, the “activity, negative = inhibition” value was -20.4%. On the same count and under the same terms, the result for `COCc1nnc(NC(=O)CCN2C(=O)c3ccccc3C2=O)s1` reads -6.41%. On to `O=C(O)[C@H]1C[C@@H](CP(=O)(O)O)CCN1`, for which the AC50 was 7.94 µM (active). In the case of `O=C(c1ccc2c(c1)OCCO2)C1CCN(S(=O)(=O)c2ccccc2F)CC1`, the AC50 is 3.16 µM (active).

In the case of `CS(=O)(=O)Nc1cccc(-c2nc(Nc3ccc(F)cc3)c3ccccc3n2)c1`, the half-maximal activity concentration (AC50) was 7.94 µM (active). The same measure, in the same setting: with `COc1ccccc1NC(=O)C(C/C=C(\C)Cl)C(C)=O` (configuration not stated) the figure was 3.55 µM (active). Consider `Cc1ncc(N=Nc2ccccc2Cl)c(-c2ccccc2)n1`, for which the AC50 is 14.1 µM (active). For `COc1ccccc1N1CCN(C(=O)C(NS(=O)(=O)c2cccs2)c2ccccc2)CC1` (configuration not stated), the AC50 is 3.16 µM (active).

As for `CCCCc1c2ccccc2nc2[nH]c3ccccc3c12`, the “activity, negative = inhibition” value is -4.3%. As for `CCOC(=O)c1ccc(S(=O)(=O)N2CCN(C)CC2)cc1`, the “activity, negative = inhibition” value was -29.5%. Same read-out and setting: the result for `CCCCC1CC(/C(C)=N/NC(N)=O)OC1=O` (configuration not stated) reads -23%.

Consider `Cc1ccc(S(=O)(=O)Nc2ccccc2C(=O)c2ccc(C)c(C)c2)cc1`, for which the activity, negative = inhibition was 30.1% [at 11.4 µM]. Still for that read-out and setting: with `CN(C)C(=O)c1ccc(-c2cc(NCc3ccccc3)ncn2)cc1` the figure was -30.8%; with `CC(/C=C/c1ccccc1)=N/NC(=O)CNC(=O)c1ccc2c(c1)OCO2`, -24.7%.

`CCc1c(O)c2c(c(O)c1C(C)=O)C(=O)c1c(cc(O)c(C(=O)O)c1C(=O)O)C2=O`: the activity, negative = inhibition is -9.38% [at 11.4 µM].

With `COc1ccccc1COC(=O)Nc1c(C)nn(C)c1Cl`, the AC50 was 3.55 µM (active). Still for that read-out and setting: with `CN(Cc1cc(Br)cc(Br)c1O)Cc1c(O)ccc2ccccc12` the figure was 0.501 µM (active). For `CS(=O)(=O)Nc1cccc(-c2ccc3ncnc(N4CCNCC4)c3c2)c1`, the “activity, negative = inhibition” value was -37.5%. For the molecule `OCCNc1nc(SCc2ccccc2)nc2sc3c(c12)CCC3`, the AC50 is 2.82 µM (active). Consider `Cc1nnc(N(C)C(=O)c2ccccn2)s1`, for which the “activity, negative = inhibition” value was -2.67%. Turning to `CCC(C(=O)NC(C)(C)C)N(C(=O)Cn1nnc(-c2cccs2)n1)c1cnc2ccccc2c1` (configuration not stated), the concentration at half-maximal activity (AC50) is 31.6 µM (active). On the same count and under the same terms, the result for `Cc1nn(C)cc1C(C(=O)NC1CCCCC1)N(C(=O)Cc1cccs1)c1ccc(C(C)C)cc1` (configuration not stated) reads 7.94 µM (active). On the same count and under the same terms, with `COc1cccc(-c2cncnc2Nc2ccc(F)cc2)c1` the figure was 0.398 µM (active); with `Cc1cccc(-c2nc(CN3CCCC(C(=O)NC4CCCCC4)C3)c(C)o2)c1` (configuration not stated), 22.4 µM (active). Take `c1cncc(CNc2ncnc3ccc(-c4ccoc4)cc23)c1`: the AC50 was 0.0251 µM (active). With `COc1ccc(OCC(=O)NNC(=O)c2ccc(-c3ccccc3)cc2)cc1`, the “activity, negative = inhibition” value was -9.31%. On to `COc1ccc(CNc2ccnc(-c3c(C)noc3C)n2)c(OC)c1`, for which the AC50 is 1.58 µM (active).

For `COc1ccc(O[C@H]2C=C[C@@H](c3ccccc3)O[C@H]2COC(=O)CC/C(C)=N\O[C@@H](C)c2cn([C@H](CO)Cc3ccccc3)nn2)cc1`, the half-maximal activity concentration (AC50) was 63.1 nM (active) and 631 nM (active). As for `CCOC(=O)C1=C(C)NC(C)=C(C(=O)OCC)C1c1sccc1C`, the AC50 is 1.78 µM (active). Still for that read-out and setting: with `CC(C)c1ccc(CN(C(=O)C2COc3ccccc3O2)C2CCS(=O)(=O)C2)cc1` (configuration not stated) the figure was 10 µM (active).

Consider `NCCCc1c(-c2ccccc2)nc(N)[nH]c1=O`, for which the “activity, negative = inhibition” value was -12.9% [at 11.4 µM]. Regarding `CCCCCC(=O)N1CCCC(c2nc(-c3ccc(OC)cc3)no2)C1` (configuration not stated), the AC50 was 7.08 µM (active). Same read-out and setting: the result for `COc1cc(C=O)ccc1OCCOCCOc1ccccc1Cl` reads 1.26 µM (active). On the same count and under the same terms, the result for `O=C(Cc1ccccc1)N/N=C/c1ccccc1OCc1ccc(Cl)cc1` reads 4.47 µM (active); that for `COc1ccc(NC(=O)c2ccc(COc3ccccc3)o2)cc1`, 5.62 µM (active). On to `C[C@@H](N)[C@@H](C)Cc1ccccc1`, for which the activity, negative = inhibition was -14.2% [at 11.4 µM]. For `O=C(O)[C@H]1CN(CCCP(=O)(O)O)CCN1`, the “activity, negative = inhibition” value was -8.91%.

Take `Clc1ccc2c(NCCNC3CCCCC3)ccnc2c1`: the activity, negative = inhibition is 41% [at 11.4 µM]. Consider `O=C1c2ccccc2-c2ccc(NC(=O)[C@H]3CCCC[C@@H]3C(=O)O)cc21`, for which the activity, negative = inhibition was -17.3% [at 11.4 µM]. Still for that read-out and setting: with `Nc1nc(SCC(=O)O)[nH]c(=O)c1N` the figure was 25.5% [at 11.4 µM]; with `CC(C)(C)N1C(=O)[C@H]2[C@H]3[C@H](O)[C@H](O)C/C(=N/NC(=O)OCc4ccccc4)[C@@H]3CC[C@@H]2C1=O`, 6.74% [at 11.4 µM].

Turning to `CC(=O)c1c(C)nc(-c2ccccc2)n1O`, the “activity, negative = inhibition” value was -17.7%.

Take `CC(=O)OC[C@@H]1O[C@H](CCO/N=C\[C@@H](C)[C@H](OCc2ccccc2)C(C)C)C=C[C@@H]1OC(C)=O`: the activity, negative = inhibition is -11.7% [at 11.4 µM]. Still for that read-out and setting: with `Cc1oc(C(C)(C)C)cc1C(=O)Nc1cccc(/C=C/C(=O)O)c1` the figure was -12.3%. As for `CCCN(CCc1ccccc1)[C@H]1CCc2c(O)cccc2C1`, the “activity, negative = inhibition” value is -35.8%.

In the case of `Cc1ccc(SCc2nnc(NC(=O)c3ccccc3)s2)cc1`, the AC50 result was “inactive”.
